Only some compounds are listed: those with a hit (about 21% of all), similar ones and a draw of the others.
Pf growth 96h: P. falciparum growth inhibition at 96 hour, primary screen for plastid delayed-death inhibitors | P. falciparum luciferase reporter growth, 96 h | Potency, µM (series often up to 28.7 µM), for the others: top-dose activity change, negative = inhibition, hits mostly inhibitors | 320,000 compounds, 6.9% hits; further: potency means the concentration at half of the fitted maximal effect; on the % scale 0 is the no-effect control and ±100 the full control effect
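Compounds incubated with erythrocytes infected by luciferase-expressing P. falciparum (2% hematocrit, 0.05% parasitemia final) for 96 hours, 37 C in 5% CO2. Growth inhibition scored as decreased luciferase luminescence.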
Shiga toxin inh: blocks Shiga toxin action in Vero cells | inhibition, % at 38.7 µM | 290,000 compounds, 9.2% hits | Vero cells, Shiga toxin protein synthesis inhibition reporter; in the data active means inhibition mostly above about 28%, no sharp cut-off; inactive means mostly below about 43%; further: 0% is about no effect
Pf growth 48h: P. falciparum growth inhibition at 48 hours (one generation); 310,000 compounds, 5.9% hits; Potency, µM (titrated, usually from 28.7 µM), without a hit: at the highest dose activity change, negative = inhibition, hits mostly inhibitors; P. falciparum luciferase growth in erythrocytes, 48 h; further: potency means the concentration at half of the fitted maximal effect; on the % scale 0 is the no-effect control and ±100 the full control effect
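Erythrocytes infected with P. falciparum carrying an integrated firefly luciferase reporter (2% hematocrit, 0.1% parasitemia final) were exposed to compounds in RPMI 1640 with 0.5% Albumax at 37 C, 5% CO2. Growth inhibition was scored as reduced luminescence.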
HCMV inh: human cytomegalovirus inhibition | 410,000 compounds, 4.5% hits | AID 1259415 | activity change, negative = inhibition, % at 57.5 µM | HFF cells, HCMV-luciferase reporter, 72 h; hits give low values; in the data active means activity change below about -60%; inconclusive means no clear call, values can overlap the other calls; inactive means above about -39%; further: on the % scale 0 is the no-effect control and ±100 the full control effect
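Two compound doses tested in HFFs infected with HCMV-luciferase, MOI 1 PFU/cell, 72 h at 37C. Lysate luminescence read with OneGlo; data normalized against buffer-only and 10uM Salinomycin inhibitor controls.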
Cycloheximide cs: counter-screen hit for Shiga toxin inhibitors, cycloheximide | cell reporter, cycloheximide protein synthesis inhibition counterscreen | max response, % | 300,000 compounds, 12% hits; in the data active means max response mostly above about 13%, no sharp cut-off; inactive means mostly below about 14%; further: read at 38.3 µM for the half of the compounds with a filed dose; 0% is about no effect
HCV inhibitor: blocks hepatitis C virus; Huh7.5.1 HCVcc-Cre infection, luciferase reporter, 44 h; Potency, µM (highest dose often 41.8 µM), inactives show at the highest dose activity change, negative = inhibition, actives largely listed as inhibitors; 340,000 compounds, 3.4% hits; AID 651820; further: potency means the concentration at half of the fitted maximal effect; on the % scale 0 is the no-effect control and ±100 the full control effect
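After 44 h co-culture of compound, cells and HCVcc-Cre (~0.5 moi), substrate is added for 15 min at room temperature and luciferase measured over 15 sec. Cells were seeded at 1,000/well and pre-cultured 4 h.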
An asterisk follows results filed as active; i = inactive; u = inconclusive; x = not tested or not shown; + = active, no number; [ ] = another dose, or the depositor's remark. Unless noted, the call rests on the fitted dose curve; in most records, active means well fitted inhibition curve with a large enough effect; inconclusive means small, poorly fitted or top-dose-only effect, or another doubt; inactive means no such curve, though single readings can be large or run the other way.

SMILES	Pf growth 96h	Shiga toxin inh	Pf growth 48h	HCMV inh	Cycloheximide cs	HCV inhibitor
N#C/C(=C(\O)Cc1ccccc1)c1nc2ccccc2[nH]1	x	-4	x	2	1	-9%
COc1ccc([C@@H]2CC=C(C(=O)O)[C@H](c3cccc(Cl)c3)N2S(=O)(=O)c2ccccc2C)cc1	31%	x	u	53	x	-1%
COc1ccc(OC)c(NC(=O)CCC(=O)N(Cc2ccc(OC)c(OC)c2)c2nccs2)c1	4%	10	-6%	18	5	-21%
c1ccc2c(c1)CCN(C1=Nc3cccc4cccc1c34)C2	u	49*	u	54	35*	u
CCOC(=O)N1CCc2c(sc(NCc3cccc(F)c3)c2C(=O)Nc2ccc(OC)cc2OC)C1	x	x	x	-87*	x	x
COc1ccc(Cl)cc1NC(=O)CN(C)C(=O)CCSc1ccc(C)cc1	12µM*	x	12µM*	u	x	u
CN(C(=O)c1ccccn1)c1nnc(-c2cccnc2)s1	-1%	32	15%	7	54*	-12%
COc1cccc(CN2CCN(C(=O)C3CCC(=O)N(C4CCCC4)C3)CC2)c1 (stereo not given)	-21%	-5	u	u	6	27%
Cc1nn(C(=O)c2ccccc2)c(C)c1S(=O)(=O)N1CCCCCC1	x	x	x	12	x	x
CC(C)(C)c1cc(OC(=O)C2CCCC2)ccc1O	5.2µM*	x	14%	6	-6	14%
O=c1cc(N2CCOCC2)c2ccccc2o1	51%	-15	x	15	-3	16%
CC1CCCCC1NC(=O)C(C)N1C(=O)c2ccccc2C1=O (stereo not given)	-24%	x	-2%	5	x	u
O=C(O)C1=C[C@H](c2csc3ccccc23)C[C@H](OCc2ccc(CO)cc2)O1	15%	-8	58%	5	-1	27%
Cc1ccnc(NCc2c(O)ccc3ccccc23)c1	0.093µM*	49	1%	52	5	-5%
CCc1ccc(NCCC(=O)c2ccc(Cl)cc2)cc1	57%	-6	2%	-10	-1	-3%
COc1ccc(C(=O)NC2CC3CCCC(C2)N3CC(C)C)cc1 (stereo not given)	-11%	-7	-5%	41	-1	-3%
NC(=O)c1ncn(C2OC(CO)C(O)C2O)c1N (stereo not given)	u	x	-3%	x	x	x
Oc1ccc(-c2nccc(-c3ccc(Cl)cc3Cl)n2)cc1	-21%	22	-14%	u	9	4%
COc1ccc(CCNC(=O)CSc2nnc3ccccn23)cc1	7%	-1	u	-5	-2	3%
CCN(CC)S(=O)(=O)c1ccc(S(=O)(=O)NCC2CCCO2)cc1 (stereo not given)	u	-6	0%	8	1	13%
COc1ccccc1/C=C/c1nc(C#N)c(NCC(C)C)o1	x	x	x	-70*	x	x
Cc1cc(N2CCN(C)CC2)nc2ccc(NC(=S)N3CCN(c4cccc(Cl)c4)CC3)cc12	135%	-21	u	u	1	11%
COC(=O)[C@H]1C[C@H]1[C@@H](NC(=O)c1ccc[nH]1)c1ccccc1	x	11	x	-9	8	u
Cc1cccc(C)c1Nc1nnc(SC/C(O)=C(\C#N)c2nc3ccccc3[nH]2)s1	u	9	u	21	-2	3%
COc1ccc(C2=NOC(C(=O)Nc3ccc(C)cc3)C2)cc1OC (stereo not given)	-3%	-20	x	8	-2	-27%
SMILES	Pf growth 96h	Shiga toxin inh	Pf growth 48h	HCMV inh	Cycloheximide cs	HCV inhibitor
COc1cccc(/C(C#N)=C/c2c(-c3ccc(Cl)cc3)nc3c(C)cccn23)c1	u	5	1.3µM*	u	-1	11µM*
O=C(CSc1nnc(NC(=O)C2CC2)s1)Nc1cccc(F)c1	2.9µM*	16	-4%	3	21*	2%
COc1cccc(Nc2nc(C)nc3c2oc2ccccc23)c1	-2%	31	6%[0.00184 µM]	32	11	11µM*
Cn1c(N)c(C(=O)COC(=O)c2ccc(OC(F)F)cc2)c(=O)n(C)c1=O	25%	x	u	2	x	7%
CCOc1cccc(/C=N/NC(=O)c2cc(-c3cccn3C)n[nH]2)c1O	u	33	u	-38	11	11µM*
COc1cccc(-c2nc(CS(=O)(=O)CC(=O)NC3CCC(C)CC3)c(C)o2)c1 (stereo not given)	u	-2	10%	-11	6	u
COCCNC(=O)c1cccc(OC2CCN(Cc3ccc(C(=O)OC)cc3)CC2)c1	u	-16	u	18	-2	u
COc1ccccc1N1CCN(C(c2ccc(N(C)C)cc2)c2nnnn2CCc2ccccc2)CC1 (stereo not given)	u	14	9.3µM*	34	-1	16%
CCCOc1c(OC)cccc1C1CC(=O)Nc2cc3c(cc21)OCO3 (stereo not given)	-18%	-9	u	-19	1	11µM*
CCNC(=O)/C(C#N)=C/c1c(N2CCN(c3ccccc3)CC2)nc2ccccn2c1=O	-17%	44*	-13%	-4	29*	-2%
O=C(O)c1ccc(N/N=C/C=C/c2ccccc2[N+](=O)[O-])cc1	i	52*	i	39	45*	27%
O=C(N/N=C/c1c(F)cccc1Cl)c1cc(C2CC2)[nH]n1	58%	77*	107%	-20	30*	0%
CCCCNC(=O)C(NC(=O)c1ccc(C(F)(F)F)cc1)C(=O)c1ccccc1 (stereo not given)	x	x	x	17	x	x
OCc1ccccc1OCCOc1ccc(Cl)c2cccnc12	15%	58	37%	148	27*	u
CCCOc1ccc(-c2nnn(CC(=O)OCC)n2)cc1	2%	44	40%	44	20*	23%
CCOC(=O)c1c(-c2ccco2)csc1NC(=O)CSc1nnc(N)s1	41%	17	6%	-11	9	11µM*
Cc1ccc(NCCC(=O)c2cccc([N+](=O)[O-])c2)c(C)c1	10%	0	4%	-33	35*	-26%
CCOC(=O)c1[nH]cnc1N=Nc1c(O)ccc2ccccc12	2.3µM*	-6	2.9µM*	-97*	2	7.9µM*
Cc1ccc(S(=O)(=O)N2[C@@H](c3cccc(Cl)c3)C(C(=O)OC(C)(C)C)=CC[C@H]2c2cccc(Cl)c2)cc1	x	x	x	5	x	x
COc1ccc2c(c1)c(C(=O)N/N=C/c1ccc(OC)c(OC)c1)c(C)n2C	15µM*	-6	-11%	2	-2	5%
COC(=O)c1ccc(C2=NOC(C)(c3nnc(Cc4ccccc4)o3)C2)cc1 (stereo not given)	u	x	u	-21	x	5%
c1ccc(C2C3=C(Nc4ncnn42)c2ccccc2CCC3)cc1 (stereo not given)	5.2µM*	-8	-7%	27	-1	13%
CCCCNC(=S)Nc1ccc(C(F)(F)F)cc1	u	30*	u	-19	19*	u
COc1cccc(NC(=O)N2CCc3nc(Nc4cc(Cl)cc(Cl)c4)ncc3C2)c1	x	x	x	-67*	x	x
O=C(Nc1ccc(N2CCCC2)c(Cl)c1)c1cccs1	u	95*	u	15	71*	u
Cc1ccc(/C=N\NC(=O)Cc2noc3ccccc23)cc1	61%	-4	39%	31	-3	-10%
COc1c(O)ccc(/C=C(\C#N)c2nc3ccccc3[nH]2)c1[N+](=O)[O-]	4.1µM*	64*	8%	-23	40*	-2%
CCCCNCCOCCSc1ccc(Cl)cc1	42%	-6	u	11	-2	7.9µM*

Source: PubChem BioAssay (National Center for Advancing Translational Sciences (NCATS))
